Records with an inconclusive call do not appear. Unmarked numbers belong to inactive results. Activity calls are given as the source filed them. Calls follow the shape of the dose curve; as a rule, active = well fitted inhibition curve with a large enough effect; inconclusive = small, poorly fitted or top-dose-only effect, or effect the other way; inactive = flat fitted curve, though single readings scatter.
% is scaled to controls: 0 for no effect and ±100 for the full control effect; potency is read from the fitted curve at half-maximal effect.

Ubiquitin carboxyl-terminal hydrolase 2 (Homo sapiens), sequence (O75604 whole entry, looked up): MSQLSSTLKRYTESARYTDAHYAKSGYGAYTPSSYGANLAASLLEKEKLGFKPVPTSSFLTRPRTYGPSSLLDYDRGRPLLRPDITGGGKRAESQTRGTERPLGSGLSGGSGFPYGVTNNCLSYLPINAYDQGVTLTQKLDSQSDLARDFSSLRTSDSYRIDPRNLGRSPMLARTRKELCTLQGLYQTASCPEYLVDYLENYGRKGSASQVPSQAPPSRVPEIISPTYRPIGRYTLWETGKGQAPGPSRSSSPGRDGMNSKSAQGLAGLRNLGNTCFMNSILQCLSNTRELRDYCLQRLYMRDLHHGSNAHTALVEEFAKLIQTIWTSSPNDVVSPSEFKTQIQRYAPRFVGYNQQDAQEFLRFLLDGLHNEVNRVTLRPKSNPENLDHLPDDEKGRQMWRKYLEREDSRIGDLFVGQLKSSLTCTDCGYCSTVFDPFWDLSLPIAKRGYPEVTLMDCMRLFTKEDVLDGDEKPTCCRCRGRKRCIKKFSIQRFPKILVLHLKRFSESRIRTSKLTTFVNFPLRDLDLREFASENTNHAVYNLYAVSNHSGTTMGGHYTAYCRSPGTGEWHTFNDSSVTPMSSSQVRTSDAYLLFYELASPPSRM

The target in this assay is Ubiquitin carboxyl-terminal hydrolase 2 (Homo sapiens) (UniProt O75604). Briefly: Ub-rhodamine 110 based assay for inhibitors Ubiquitin-specific Protease USP2a. Also: nearly all actives have a fitted effect of over 50% in size. Particulars: USP2a Ub-rhodamine110 cleavage, fluorescence; series mostly up to 38.3 µM; activity change, negative = inhibition: at the top concentration. In short, it runs like this:
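Kinetic fluorescence (485/531 nm) read each minute over 7 min after adding Ub-Rhod110 (150 nM final) to USP2a (5 nM final). The enzyme had 30 min RT exposure to compounds beforehand in Tris pH 8.0 buffer with CaCl2, CHAPS and beta-ME.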
For `O=C(COC(=O)c1cccc(S(=O)(=O)N2CCc3ccccc32)c1)NC1CCS(=O)(=O)C1` (centres undefined), the “activity change, negative = inhibition” value was 0.352%.
On to `COCCN1Cc2cccc(C(=O)N3CCN(c4cc(C)ccc4C)CC3)c2C1=O`, for which the “activity change, negative = inhibition” value was -4.98%.
As for `CN(C)CCOCCP(=O)(c1ccccc1)c1ccccc1`, the “activity change, negative = inhibition” value is -0.767%.
Same read-out and setting: as for `O=C(Nc1cccc(-c2nn[nH]n2)c1)c1ccc(Br)s1`, the figure is -3.56%; as for `Cc1nc2ccccc2c2oc(C(=O)NCCN3CCN(C)CC3)cc12`, -12.3%.
With `CN(C)S(=O)(=O)c1ccc(C(=O)NCCN=C2NS(=O)(=O)c3ccccc32)cc1`, the “activity change, negative = inhibition” value was -8.45%.
The same measure, in the same setting: with `CN1CCN(CCCCOc2ccc(F)cc2)CC1` the figure was -2.66%.
Same read-out and setting: with `O=C(O)CC(C(=O)O)N1C(=O)/C(=C/C=C/c2ccco2)SC1=S` (centres undefined) the figure was -23.9%.
For `C=C(CCC(=O)c1ccccc1)C(=O)c1ccccc1`, the “activity change, negative = inhibition” value is -13.8%.
On the same count and under the same terms, as for `CC1CCN(c2ccc3c(c2)S(=O)(=O)c2cccc(C(=O)NC4CC4)c2C3=O)CC1`, the figure is 2.7%.
As for `CCc1cc(C(=O)N=Nc2c(O)[nH]c3ccc([N+](=O)[O-])cc23)c2ccccc2n1`, the Potency is 11.2 µM (active).
The same measure, in the same setting: with `Cc1ccc(/C=C2/SC(=S)N(c3ccc(S(=O)(=O)Nc4nccs4)cc3)C2=O)cc1` the figure was 3.55 µM (active).
On to `CC(C)OCCCNC(=O)CN1C(=O)CC(C)(C)S(=O)(=O)c2ccccc21`, for which the “activity change, negative = inhibition” value was -9.85%.
Still for that read-out and setting: with `C#CCOCCOCCOCCNc1nc(N2CCN(C(=O)CCCCCCCCCCNC(=O)Cn3cc(CCCCCN)nn3)CC2)nc(N2CCN(C(=O)CCCCCCCCCCNC(=O)[C@H](CO)n3cc(CCCCCN)nn3)CC2)n1` the figure was -12.4%.
Turning to `CCCCCCCCCCCCCCCC[N+](C)(C)CCN(Cc1ccc(OC)cc1)c1ncccn1`, the Potency was 11.2 µM (active).
The same measure, in the same setting: with `Cc1ccc(N=C2NC(=O)/C(=C/C=C/c3ccco3)S2)cc1` the figure was 7.08 µM (active).
Regarding `CC(=O)Nc1ccc(NC(=O)[C@@H](NC(=O)c2cccc(C)c2)C(C)C)cc1`, the “activity change, negative = inhibition” value was -2.39%.
As for `Cc1ccccc1NC(=O)CSc1nnc(-c2ccco2)c(-c2ccco2)n1`, the Potency was 10 µM (active).
With `C=CCn1c(NCc2cc(C)ccc2O)nc2ccccc21`, the “activity change, negative = inhibition” value is -5.84%.
Regarding `Cc1nn(CC(=O)Nc2cccc(S(N)(=O)=O)c2)c(C)c1[N+](=O)[O-]`, the “activity change, negative = inhibition” value was -4.84%.
For `CCOC(=O)C1CCCN(C(=O)c2cc(-c3ccco3)nc3ccccc23)C1` (centres undefined), the Potency was 4.47 µM (active).
As for `CCc1nnc(NC(=O)CSc2nccn2-c2cccc(C)c2)s1`, the “activity change, negative = inhibition” value was -13.4%.
On the same count and under the same terms, as for `C#CCOCCOCCOCCNc1nc(N2CCN(C(=O)CCCCCCCCCCNC(=O)Cn3cc(C[C@@H](C)O)nn3)CC2)nc(N2CCN(C(=O)CCCCCCCCCCNC(=O)[C@@H]([C@H](C)CC)n3cc(CCCCCN)nn3)CC2)n1`, the figure is -28.3%; as for `Cc1cc(C(C)(C)CC(C)(C)C)ccc1OCCOCC[N+](C)(C)Cc1ccccc1`, -5.87%.
On the same count and under the same terms, as for `COc1ccc(-n2c(=S)[nH]c3cc(C(=O)Nc4cc(OC)c(OC)c(OC)c4)ccc3c2=O)c(OC)c1`, the figure is -15.9%.
The same measure, in the same setting: with `Cc1ccc(SCc2cc(=O)c3c(=O)n(-c4ccccc4)[nH]c3[nH]2)cc1` the figure was -19%; with `CC1CCCC(NC(=O)C2N(CCCN3CCCC3)C(=O)C3C(C(=O)Nc4ccc(Cl)cc4)C4C=CC32O4)C1C` (centres undefined), -8.64%; with `O=C(CNC(=O)c1ccco1)Nc1ccc(S(=O)(=O)N2CCCC2)cc1`, -14.1%.
For the compound `C=CCOc1cccc(C2C(C(=O)c3ccco3)=C(O)C(=O)N2CCN(CC)CC)c1` (centres undefined), the “activity change, negative = inhibition” value is -4.77%.
As for `Cc1n[nH]c(C)c1S(=O)(=O)N1CCCC(C(=O)Nc2nccs2)C1` (centres undefined), the “activity change, negative = inhibition” value is 19.5%.
`CC1=C(C(=O)OC(C)C)C(C)C(C(=O)OC(C)C)=C(C)N1`: the “activity change, negative = inhibition” value is -4.29%.
The same measure, in the same setting: as for `CCCCn1c(SCC(=O)N2CCC(C)CC2)nc2cc(S(N)(=O)=O)ccc21`, the figure is -19.5%; as for `O=C(O)C1CCN1C1CCCCC1` (centres undefined), -9.55%; as for `CC(C)(C)[C@H]1COC(=O)[C@@H](Cc2ccc(F)cc2)C/C=C\C[C@@H](CC(=O)N[C@H](CO)Cc2ccccc2)C(=O)N1`, -1.31%.
On the same count and under the same terms, as for `O=C(C1CCCN(S(=O)(=O)c2cccc3cccnc23)C1)N1CCN(c2ccccc2F)CC1` (centres undefined), the figure is -17.7%; as for `Cc1ccc2c(c1)c1c3n2CCN(C(=O)Cn2c(-c4ccccc4)noc2=O)C3CCC1` (centres undefined), -9.33%.
Turning to `CC1CCN(CC(O)COc2cccc(F)c2)CC1` (centres undefined), the “activity change, negative = inhibition” value is -2.9%.
The same measure, in the same setting: with `CCOc1ccc(NC(=O)CSc2nnc(Cn3c(=O)sc4ccccc43)n2C)cc1` the figure was -1.33%; with `Cc1cc(SCC(=O)Nc2ccccc2)nc(C)n1`, 4.59%.

These data come from PubChem BioAssay AID493170 (National Center for Advancing Translational Sciences (NCATS), 2011).
